# Measured values: the antibiotic and cytotoxicity screens of Wong et al. (2023)
# Screen size: about 39,000 compounds; about 3,300 (8.5%) were called active. This is one part of a sample in which actives are shown more often than they occur.
# Test system: HepG2
# Assay: cytotoxicity call (relative viability < 0.9)
# Conditions: 10 µM
row,SMILES,cytotoxicity call
1,C[C@H](CO)N1C[C@H](C)[C@@H](CN(C)CC2CCCCC2)Oc2ccc(NC(=O)Nc3ccc(F)cc3)cc2CC1=O,inactive
2,C[C@H]1CN([C@@H](C)CO)C(=O)Cc2cc(NC(=O)CCCCCC(=O)Nc3ccccc3N)ccc2O[C@H]1CN(C)C(=O)Nc1cccc2ccccc12,inactive
3,CC(C)CCCC(=O)N[C@@H](CCNCS(=O)(=O)O)C(=O)N[C@H](C(=O)N[C@@H](CCNCS(=O)(=O)O)C(=O)N[C@H]1CCNC(=O)[C@H]([C@@H](C)O)NC(=O)[C@H](CCNCS(=O)(=O)O)NC(=O)[C@H](CCNCS(=O)(=O)O)NC(=O)[C@H](CC(C)C)NC(=O)[C@H](CC(C)C)NC(=O)[C@H](CCNCS(=O)(=O)O)NC1=O)[C@@H](C)O,inactive
4,COc1ccc(NC(=O)Nc2ccc3c(c2)C(=O)N([C@H](C)CO)C[C@@H](C)[C@@H](CN(C)Cc2ccncc2)OCCCC[C@H](C)O3)cc1,inactive
5,NC(=O)C1CCN(C(=O)c2ccc(NC3=N[C@H]4CS(=O)(=O)C[C@@H]4S3)cc2)CC1,inactive
6,C[C@@H]1CCCCO[C@@H](CN(C)Cc2ccc(Cl)c(Cl)c2)[C@H](C)CN([C@H](C)CO)C(=O)c2cc(NS(=O)(=O)c3cccs3)ccc2O1,inactive
7,C[C@@H]1CCCCO[C@@H](CN(C)C(=O)Nc2cccc3ccccc23)[C@H](C)CN([C@@H](C)CO)C(=O)c2cc(NS(=O)(=O)c3ccccc3)ccc2O1,inactive
8,COc1ccc(-c2cnc3c(c2)C(=O)N([C@@H](C)CO)C[C@@H](C)[C@H](CN(C)C(=O)Cc2ccncc2)O3)cc1,inactive
9,COc1cccc(S(=O)(=O)N[C@@H]2C=C[C@H](CC(=O)NC3CCC3)O[C@H]2CO)c1,inactive
10,COc1ccc(NC(=O)N(C)C[C@@H]2OCCCC[C@H](C)Oc3ccc(NC(=O)c4ccccc4)cc3C(=O)N([C@H](C)CO)C[C@H]2C)cc1,inactive
11,CC1CCC2(C)C(C=O)=CCCC2C1(C)CC1OC(O)C(=O)C12CO2 (stereo unspecified),active
12,CC(C)[C@@H](CC[C@@H](C)[C@H]1CC[C@H]2[C@@H]3[C@H](O)C[C@H]4C[C@@H](NCCCNCCCCN)CC[C@]4(C)[C@H]3CC[C@]12C)OS(=O)(=O)O,active
13,C[C@@H]1CN([C@H](C)CO)C(=O)c2cccc(NC(=O)Nc3ccc(C(F)(F)F)cc3)c2O[C@H]1CN(C)Cc1ccc(C(=O)Nc2ccccc2N)cc1,inactive
14,S=C1NCNCN1,inactive
15,COc1ccc(S(=O)(=O)N(C)C[C@H]2OCCCC[C@H](C)Oc3ccc(NC(=O)NC4CCCCC4)cc3C(=O)N([C@@H](C)CO)C[C@H]2C)cc1,inactive
16,Cc1ccc(S(=O)(=O)Nc2ccc3c(c2)C(=O)N([C@H](C)CO)C[C@H](C)[C@H](CN(C)S(=O)(=O)c2ccc(F)cc2)OCCCC[C@H](C)O3)cc1,inactive
17,C[C@@H]1CN([C@H](C)CO)C(=O)c2cc(NC(=O)Nc3ccc(F)cc3)ccc2O[C@@H](C)CCCCO[C@H]1CN(C)S(=O)(=O)c1cccs1,inactive
18,C[C@H](CO)N1C[C@H](C)[C@H](CN(C)Cc2ccc(-c3ccccc3)cc2)Oc2c(NC(=O)c3ccncc3)cccc2C1=O,inactive
19,C=CCC[C@@H](Cc1ccc(F)cc1)C(=O)OC[C@H](Cc1c[nH]c2ccccc12)NC(=O)[C@H](CC=C)CC(=O)N(CCO)Cc1ccccc1,inactive
20,C[C@H]1CN([C@@H](C)CO)C(=O)c2cc(NC(=O)Nc3cccc4ccccc34)ccc2O[C@H]1CN(C)C(=O)Nc1ccc(F)cc1,inactive
21,C[C@@H]1CN([C@H](C)CO)S(=O)(=O)c2ccc(C#Cc3cccc(F)c3)cc2O[C@@H]1CN(C)S(=O)(=O)c1cn(C)cn1,inactive

row,SMILES,cytotoxicity call
1,COC(=O)CCCCCCC(=O)N/N=C/[C@H](O)[C@H](O)[C@@H](O)[C@H](C)O,inactive
2,C=CCOC(=O)[C@H]1[C@@H]2C(=O)O[C@@H](c3ccccc3)[C@@H](c3ccccc3)N2[C@@H](c2ccc(OCCOC(=O)[C@H]3C[C@H]4C(=O)N[C@@H](Cc5ccccc5)C(=O)N4[C@H]3c3ccc(O)cc3)cc2)[C@]12C(=O)Nc1ccccc12,inactive
3,O=C(C[C@H]1C[C@H]2c3cc(NC(=O)C4CCOCC4)ccc3O[C@H]2[C@@H](CO)O1)NCc1ccc2c(c1)OCO2,inactive
4,Cc1ccc(S(=O)(=O)Nc2ccc3c(c2)C(=O)N([C@@H](C)CO)C[C@H](C)[C@@H](CN(C)C(=O)Nc2ccc(F)cc2)OCCCC[C@H](C)O3)cc1,inactive
5,COc1cc2c3cc1Oc1cc(ccc1O)O[C@H]1c4c(cc(OC)c(O)c4Oc4ccc(cc4)C[C@@H]3N(C)CC2)CCN1C,inactive
6,C[C@H](CO)N1C[C@H](C)[C@@H](CN(C)C(=O)Nc2cccc3ccccc23)Oc2ccc(NC(=O)Nc3ccc4c(c3)OCO4)cc2C1=O,inactive
7,Cc1noc(C)c1NC(=O)N(C)C[C@H]1OCCCC[C@@H](C)Oc2ccc(NC(=O)NC3CCCCC3)cc2C(=O)N([C@H](C)CO)C[C@@H]1C,active
8,O=c1[nH]cc(S(=O)(=O)N2CCN(c3ccccc3F)CC2)c(=O)[nH]1,inactive
9,COCC(=O)N1C[C@H](C)[C@H](OC)CN(C)C(=O)c2cc(NC(=O)c3ccc(OC)cc3)ccc2OC[C@H]1C,inactive
10,Cc1noc(C)c1NC(=O)N(C)C[C@H]1Oc2ccc(NC(=O)Nc3cccc4ccccc34)cc2C(=O)N([C@H](C)CO)C[C@@H]1C,inactive
11,Cc1ccc(F)cc1NC(=O)CN,inactive
12,C[C@@H]1CCCCO[C@H](CN(C)C(=O)Cc2ccccc2)[C@H](C)CN([C@@H](C)CO)C(=O)c2cc(NC(=O)NC3CCCCC3)ccc2O1,inactive
13,C[C@@H]1CN([C@H](C)CO)C(=O)Cc2cc(NC(=O)Nc3ccc(C(F)(F)F)cc3)ccc2O[C@H]1CN(C)C(=O)Nc1ccc(F)cc1,inactive
14,CCCNC(=O)N1C[C@]2(CN(C2)S(=O)(=O)c2cccc(c2)OC)c2c(n(c3cc(ccc23)OC)C)[C@@H]1CO,inactive
15,C[C@@H]1CN([C@@H](C)CO)C(=O)c2cc(NS(=O)(=O)c3ccc(Cl)cc3)ccc2O[C@@H](C)CCCCO[C@H]1CN(C)C(=O)CCC(F)(F)F,inactive
16,CC(O)C(N)C(=O)O (stereo unspecified),inactive
17,C[C@H]1CN([C@@H](C)CO)S(=O)(=O)c2ccc(-c3cccc(C#N)c3)cc2O[C@H]1CN(C)C(=O)c1ccncc1,inactive
18,CC1C(=O)CCC2C1(C)CCC1C2(C)CCC2(C)C3CC(C)(C)CCC3(C)CCC12C (stereo unspecified),inactive
19,COc1ccc(CN2C[C@@H](C)[C@H](OC)CN(C)C(=O)c3ccc(NC(=O)c4nc5ccccc5s4)cc3OC[C@@H]2C)cc1,inactive
20,CC(=O)CC(c1ccccc1)c1c(O)c2ccccc2oc1=O (stereo unspecified),active
21,NC(=O)c1ccccc1C(N)=O,inactive

row,SMILES,cytotoxicity call
1,CO[C@H]1CN(C)C(=O)c2ccc(NS(=O)(=O)c3cn(C)cn3)cc2OC[C@@H](C)N(Cc2cccc(F)c2)C[C@H]1C,inactive
2,C[C@H]1CN([C@@H](C)CO)S(=O)(=O)c2ccc(C#CC3(O)CCCC3)cc2O[C@H]1CN(C)C(=O)Nc1ccc(F)cc1,inactive
3,C[C@@H]1CN([C@@H](C)CO)C(=O)c2cccc(NS(=O)(=O)c3cn(C)cn3)c2O[C@@H]1CN(C)Cc1ccc(C(=O)O)cc1,inactive
4,CC(C)NC(=O)N(C)C[C@H]1Oc2cc(C#Cc3ccccn3)ccc2S(=O)(=O)N([C@H](C)CO)C[C@@H]1C,inactive
5,C[C@H](O)C#Cc1ccc2c(c1)O[C@H](CN(C)C)[C@H](C)CN([C@H](C)CO)S2(=O)=O,inactive
6,C[C@@H]1CN([C@@H](C)CO)C(=O)Cc2cc(NC(=O)CCCCCC(=O)Nc3ccccc3N)ccc2O[C@H]1CN(C)Cc1ccc(C(F)(F)F)cc1,inactive
7,C[C@@H]1CCCCO[C@@H](CN(C)Cc2ccc(Cl)c(Cl)c2)[C@H](C)CN([C@@H](C)CO)C(=O)c2cc(NC(=O)Nc3ccc4c(c3)OCO4)ccc2O1,inactive
8,C[C@@H]1CN([C@@H](C)CO)C(=O)c2cc(NC(=O)Nc3ccc(C(F)(F)F)cc3)ccc2O[C@@H]1CN(C)S(=O)(=O)c1ccc(Cl)cc1,active
9,Cc1ccccc1S(=O)(=O)N1C[C@H](O)COC[C@H]2O[C@H](CC(=O)N3CCC(Cc4ccccc4)CC3)CC[C@@H]21,active
10,O=C(C=Cc1ccc(O)c(O)c1)OC1CC(O)(C(=O)O)CC(O)C1O (stereo unspecified),inactive
11,C[C@@H]1CN([C@@H](C)CO)C(=O)c2c(c3ccccc3n2C)-c2ccccc2CO[C@H]1CN(C)S(=O)(=O)c1ccc(C(F)(F)F)cc1,inactive
12,CC(C)Cn1c(N)cc(=O)n(C)c1=O,inactive
13,CC1(C)CC[C@]2(C(=O)O[C@@H]3O[C@H](CO[C@@H]4O[C@H](CO)[C@@H](O)[C@H](O)[C@H]4O)[C@@H](O)[C@H](O)[C@H]3O)CC[C@]3(C)C(=CC[C@H]4[C@@]5(C)CC[C@H](O[C@@H]6OC[C@H](O)[C@H](O)[C@H]6O)C(C)(C)[C@@H]5CC[C@]43C)[C@@H]2C1,inactive
14,COc1ccc(S(=O)(=O)N(C)C[C@H]2OCCCC[C@@H](C)Oc3ccc(NC(=O)Nc4c(C)noc4C)cc3C(=O)N([C@H](C)CO)C[C@@H]2C)cc1,inactive
15,C[C@@H]1CN([C@H](C)CO)C(=O)c2cc(NS(=O)(=O)c3ccc(F)cc3)ccc2O[C@H]1CN(C)Cc1ccc(-c2ccccc2)cc1,active
16,C[C@H]1CCCCO[C@H](CN(C)Cc2ccc3c(c2)OCO3)[C@@H](C)CN([C@@H](C)CO)C(=O)c2cc(NS(=O)(=O)c3ccccc3)ccc2O1,inactive
17,NC(=O)c1ccc[n+](C2OC(COP(=O)([O-])OP(=O)(O)OCC3OC(n4cnc5c(N)ncnc54)C(O)C3O)C(O)C2O)c1 (stereo unspecified),inactive
18,C[C@H]1CCCCO[C@@H](CN(C)Cc2ccccc2)[C@@H](C)CN([C@@H](C)CO)C(=O)c2cc(NS(=O)(=O)c3ccc(Cl)cc3)ccc2O1,active
19,CC1(C)CCC(c2ccc(Cl)cc2)=C(CN2CCN(c3ccc(C(=O)NS(=O)(=O)c4ccc(N[C@@H](CCN5CCOCC5)CSc5ccccc5)c(S(=O)(=O)C(F)(F)F)c4)cc3)CC2)C1,active
